# In the supplement of paper PMC11732987, “Enantioselective OTUD7B fragment discovery through chemoproteomics screening and high-throughput optimisation” (Communications Chemistry, 2025):
# Values without a mark were called inactive.
# Tests used:
# Assay in all cases: log2 ratio of Biotin-Ahx-Ub-VS probe labelling (fragment/DMSO); higher = less target engagement (more negative = stronger competition), active = hit call of the paper (q ≤ 0.05, log2 ratio ≤ -1)
# Conditions in all cases: compound concentration: 200 uM; treatment time: 3 h
# OTUD6B = biological target: T1, OTUD6B (UniProt Q8N6M0)
# T1 sequence (whole entry): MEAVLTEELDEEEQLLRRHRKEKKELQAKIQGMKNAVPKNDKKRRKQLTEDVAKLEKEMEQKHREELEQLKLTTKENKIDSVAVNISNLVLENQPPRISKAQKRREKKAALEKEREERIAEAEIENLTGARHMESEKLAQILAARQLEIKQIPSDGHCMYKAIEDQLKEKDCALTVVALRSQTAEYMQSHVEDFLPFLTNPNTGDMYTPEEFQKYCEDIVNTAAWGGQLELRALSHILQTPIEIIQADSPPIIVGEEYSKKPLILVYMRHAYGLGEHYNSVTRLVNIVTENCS
# Procedure, shortened: (§1)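 Using Biotin-Ahx-Ub-VS at 0.5 µM final for 1 h, DUBs were labelled in HEK293T lysate (495 µg per sample) that had first been treated in triplicate with fragment at 200 µM or vehicle for 3 h. NeutrAvidin enrichment, LysC and trypsin digestion and diaPASEF LC-MS/MS followed. Spectronaut label-free quantities were global-median-normalised. Values are average log2 fragment/vehicle ratios by unpaired t-test, using proteins with ≥2 unique peptides.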
# OTUD7B = biological target: T2, OTUD7B (UniProt Q6GQQ9)
# T2 sequence (whole entry): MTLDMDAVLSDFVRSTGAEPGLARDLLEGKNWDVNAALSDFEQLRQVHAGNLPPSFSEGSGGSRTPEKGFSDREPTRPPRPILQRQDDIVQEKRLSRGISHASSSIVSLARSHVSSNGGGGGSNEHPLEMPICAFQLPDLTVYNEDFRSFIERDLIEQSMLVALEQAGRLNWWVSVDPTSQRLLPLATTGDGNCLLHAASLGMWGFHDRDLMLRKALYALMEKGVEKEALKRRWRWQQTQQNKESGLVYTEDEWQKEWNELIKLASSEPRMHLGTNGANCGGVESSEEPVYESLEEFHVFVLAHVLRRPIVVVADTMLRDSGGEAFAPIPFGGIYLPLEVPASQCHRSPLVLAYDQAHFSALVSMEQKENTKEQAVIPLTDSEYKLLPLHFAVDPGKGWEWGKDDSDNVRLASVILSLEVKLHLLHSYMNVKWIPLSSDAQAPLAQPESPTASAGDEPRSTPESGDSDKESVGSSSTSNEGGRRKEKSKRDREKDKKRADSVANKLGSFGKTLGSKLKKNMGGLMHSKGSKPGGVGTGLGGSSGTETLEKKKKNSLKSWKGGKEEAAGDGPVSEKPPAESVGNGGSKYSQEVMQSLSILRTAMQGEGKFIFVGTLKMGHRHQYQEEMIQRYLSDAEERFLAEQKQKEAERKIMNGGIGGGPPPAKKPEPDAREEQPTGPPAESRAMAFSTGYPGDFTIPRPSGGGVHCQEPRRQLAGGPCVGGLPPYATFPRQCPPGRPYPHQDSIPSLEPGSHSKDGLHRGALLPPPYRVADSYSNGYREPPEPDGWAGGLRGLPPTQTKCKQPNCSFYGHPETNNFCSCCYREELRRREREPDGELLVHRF
# Procedure, shortened: as §1
# PRPF8 = PRPF8 (UniProt Q6P2Q9)
# Procedure, shortened: as §1
# PSMD7 = biological target: T3, PSMD7 (UniProt P51665)
# T3 sequence (whole entry): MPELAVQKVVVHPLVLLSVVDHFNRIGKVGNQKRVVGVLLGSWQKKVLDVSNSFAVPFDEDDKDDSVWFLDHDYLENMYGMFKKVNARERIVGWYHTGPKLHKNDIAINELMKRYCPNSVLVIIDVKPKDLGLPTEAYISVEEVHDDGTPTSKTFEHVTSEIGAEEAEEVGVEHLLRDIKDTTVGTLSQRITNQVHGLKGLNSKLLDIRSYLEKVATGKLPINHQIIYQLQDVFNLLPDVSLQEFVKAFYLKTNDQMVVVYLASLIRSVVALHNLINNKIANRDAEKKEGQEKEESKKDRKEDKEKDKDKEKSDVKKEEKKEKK
# Procedure, shortened: as §1
# UCHL1 = UCHL1 (UniProt P09936)
# Chain of UCHL1 (P09936 whole entry, looked up): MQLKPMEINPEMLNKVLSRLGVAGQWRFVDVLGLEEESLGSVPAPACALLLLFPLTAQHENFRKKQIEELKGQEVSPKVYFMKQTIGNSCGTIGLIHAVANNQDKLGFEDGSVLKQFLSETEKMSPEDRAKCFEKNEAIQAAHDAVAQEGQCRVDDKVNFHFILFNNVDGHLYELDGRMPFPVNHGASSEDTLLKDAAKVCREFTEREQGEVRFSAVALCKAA
# Procedure, shortened: as §1
# UCHL3 = biological target: T4, UCHL3 (UniProt P15374)
# T4 sequence (whole entry): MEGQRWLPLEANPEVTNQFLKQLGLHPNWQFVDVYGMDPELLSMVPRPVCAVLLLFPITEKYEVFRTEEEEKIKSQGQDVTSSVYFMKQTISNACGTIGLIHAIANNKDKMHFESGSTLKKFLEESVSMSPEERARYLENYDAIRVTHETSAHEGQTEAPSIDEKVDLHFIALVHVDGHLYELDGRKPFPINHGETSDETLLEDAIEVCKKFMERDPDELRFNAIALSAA
# Procedure, shortened: as §1
# UCHL5 = biological target: T5, UCHL5 (UniProt Q9Y5K5)
# T5 sequence (whole entry): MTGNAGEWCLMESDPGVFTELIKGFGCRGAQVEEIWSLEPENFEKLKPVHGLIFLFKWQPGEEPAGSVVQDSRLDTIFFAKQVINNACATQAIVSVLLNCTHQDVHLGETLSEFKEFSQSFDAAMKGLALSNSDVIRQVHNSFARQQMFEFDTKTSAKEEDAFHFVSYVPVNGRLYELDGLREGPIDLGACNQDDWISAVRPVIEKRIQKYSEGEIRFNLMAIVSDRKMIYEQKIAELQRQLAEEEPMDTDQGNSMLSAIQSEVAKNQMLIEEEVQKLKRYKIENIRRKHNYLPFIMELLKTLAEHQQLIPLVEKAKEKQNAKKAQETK
# Procedure, shortened: as §1
# USP10 = USP10 (UniProt Q14694)
# Chain of USP10 (Q14694 whole entry): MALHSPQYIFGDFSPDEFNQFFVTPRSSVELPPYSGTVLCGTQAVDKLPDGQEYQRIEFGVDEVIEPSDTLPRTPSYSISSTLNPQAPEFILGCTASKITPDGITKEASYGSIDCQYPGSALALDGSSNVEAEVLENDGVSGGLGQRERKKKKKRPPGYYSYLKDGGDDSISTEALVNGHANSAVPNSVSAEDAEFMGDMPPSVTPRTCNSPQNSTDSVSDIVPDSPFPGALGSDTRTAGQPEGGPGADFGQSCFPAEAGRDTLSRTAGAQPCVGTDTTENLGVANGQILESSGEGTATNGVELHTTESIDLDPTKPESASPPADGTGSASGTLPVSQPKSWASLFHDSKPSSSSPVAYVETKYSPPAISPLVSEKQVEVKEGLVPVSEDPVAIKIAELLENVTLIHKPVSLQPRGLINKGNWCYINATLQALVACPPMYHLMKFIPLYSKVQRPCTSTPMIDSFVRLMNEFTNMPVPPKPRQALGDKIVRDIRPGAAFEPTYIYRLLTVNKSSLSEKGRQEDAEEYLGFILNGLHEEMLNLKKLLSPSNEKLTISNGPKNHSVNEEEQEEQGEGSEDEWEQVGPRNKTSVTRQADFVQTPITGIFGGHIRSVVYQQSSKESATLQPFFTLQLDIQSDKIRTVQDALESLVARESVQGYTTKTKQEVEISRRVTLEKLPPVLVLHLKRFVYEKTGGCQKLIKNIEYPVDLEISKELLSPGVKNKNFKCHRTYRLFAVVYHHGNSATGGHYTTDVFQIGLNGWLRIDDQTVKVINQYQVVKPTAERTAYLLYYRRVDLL
# Procedure, shortened: as §1
# USP15 = biological target: T6, USP15 (UniProt Q9Y4E8)
# T6 sequence (whole entry): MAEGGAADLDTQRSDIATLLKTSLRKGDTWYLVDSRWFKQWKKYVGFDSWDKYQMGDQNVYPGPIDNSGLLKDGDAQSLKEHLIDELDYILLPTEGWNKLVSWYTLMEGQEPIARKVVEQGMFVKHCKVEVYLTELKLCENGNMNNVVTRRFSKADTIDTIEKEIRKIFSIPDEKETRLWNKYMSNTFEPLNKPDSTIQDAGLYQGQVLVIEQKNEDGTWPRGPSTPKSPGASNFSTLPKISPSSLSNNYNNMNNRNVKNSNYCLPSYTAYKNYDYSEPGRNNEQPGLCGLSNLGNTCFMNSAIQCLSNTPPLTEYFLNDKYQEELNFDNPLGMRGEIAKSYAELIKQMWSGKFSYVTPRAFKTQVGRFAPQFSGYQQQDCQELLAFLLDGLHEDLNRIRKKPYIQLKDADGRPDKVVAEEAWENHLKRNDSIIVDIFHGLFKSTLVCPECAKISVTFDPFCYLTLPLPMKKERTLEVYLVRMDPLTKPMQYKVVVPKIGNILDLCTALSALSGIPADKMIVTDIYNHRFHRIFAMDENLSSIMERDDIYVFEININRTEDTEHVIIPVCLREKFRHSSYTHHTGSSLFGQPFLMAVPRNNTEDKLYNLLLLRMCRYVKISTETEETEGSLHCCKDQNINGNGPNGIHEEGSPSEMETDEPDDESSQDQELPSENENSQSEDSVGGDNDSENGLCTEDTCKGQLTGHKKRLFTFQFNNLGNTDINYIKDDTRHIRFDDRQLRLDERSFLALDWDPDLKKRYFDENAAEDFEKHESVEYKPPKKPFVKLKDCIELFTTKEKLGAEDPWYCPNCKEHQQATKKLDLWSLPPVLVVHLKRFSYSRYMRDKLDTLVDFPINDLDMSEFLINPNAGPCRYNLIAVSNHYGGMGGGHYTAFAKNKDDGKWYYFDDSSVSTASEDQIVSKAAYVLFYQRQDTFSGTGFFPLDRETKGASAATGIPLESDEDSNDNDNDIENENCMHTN
# Procedure, shortened: as §1
# USP16 = USP16 (UniProt Q9Y5T5)
# Chain of USP16 (Q9Y5T5 whole entry, looked up): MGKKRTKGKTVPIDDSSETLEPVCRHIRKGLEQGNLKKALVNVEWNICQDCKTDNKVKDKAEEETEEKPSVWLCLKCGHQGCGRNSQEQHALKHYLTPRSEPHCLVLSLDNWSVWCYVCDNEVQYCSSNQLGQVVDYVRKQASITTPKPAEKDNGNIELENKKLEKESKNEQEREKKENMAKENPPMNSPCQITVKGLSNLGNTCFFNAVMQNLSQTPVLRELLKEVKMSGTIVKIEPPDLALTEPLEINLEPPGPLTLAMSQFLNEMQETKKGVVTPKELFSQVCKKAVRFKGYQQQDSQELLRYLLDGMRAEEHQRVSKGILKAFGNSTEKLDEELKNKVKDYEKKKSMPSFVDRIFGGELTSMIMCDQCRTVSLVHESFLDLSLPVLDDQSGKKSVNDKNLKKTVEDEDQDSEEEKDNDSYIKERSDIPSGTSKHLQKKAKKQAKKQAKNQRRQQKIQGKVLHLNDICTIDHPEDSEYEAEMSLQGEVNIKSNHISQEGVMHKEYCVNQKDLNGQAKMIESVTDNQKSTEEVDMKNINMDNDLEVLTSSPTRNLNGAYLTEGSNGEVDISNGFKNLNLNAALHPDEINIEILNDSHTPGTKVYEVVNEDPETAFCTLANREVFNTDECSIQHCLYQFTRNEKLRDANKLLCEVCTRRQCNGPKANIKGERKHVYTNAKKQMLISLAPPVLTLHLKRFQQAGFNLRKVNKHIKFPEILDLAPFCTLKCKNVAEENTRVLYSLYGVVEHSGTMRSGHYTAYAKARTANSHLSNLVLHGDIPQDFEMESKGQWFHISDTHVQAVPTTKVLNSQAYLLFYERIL
# Procedure, shortened: as §1
compound,measurement,setting,value
CC(NC(=O)CCl)c1ccc2[nH]ncc2c1 (stereo not given),log2 ratio of Biotin-Ahx-Ub-VS probe labelling,OTUD6B,-0.241
same,log2 ratio of Biotin-Ahx-Ub-VS probe labelling,OTUD7B,-1.52 (active)
same,log2 ratio of Biotin-Ahx-Ub-VS probe labelling,PRPF8,-0.0557
same,log2 ratio of Biotin-Ahx-Ub-VS probe labelling,PSMD7,-0.245
same,log2 ratio of Biotin-Ahx-Ub-VS probe labelling,UCHL1,-1.1 (active)
same,log2 ratio of Biotin-Ahx-Ub-VS probe labelling,UCHL3,0.289
same,log2 ratio of Biotin-Ahx-Ub-VS probe labelling,UCHL5,-0.328
same,log2 ratio of Biotin-Ahx-Ub-VS probe labelling,USP10,-0.179
same,log2 ratio of Biotin-Ahx-Ub-VS probe labelling,USP15,-0.271
same,log2 ratio of Biotin-Ahx-Ub-VS probe labelling,USP16,-0.601
